CRFR2-BP antag: antagonists of CRF-BP/CRF-R2 complex, primary screen, cell-based, HEK293, calcium dye fluorescence, uHTS; CRF-induced calcium fluorescence; inhibition, % at 11.8 µM; 350,000 tested, 0.59% active; AID 588475, 2011;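 active = inhibition of the ligand-induced calcium signal above about 50% at the single tested concentration, limit read from the data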
V-ATPase pHluor: regulators of yeast V-ATPase proton pumping, primary screen, pHLuorin cytosolic pH fluorescence; S. cerevisiae; response, % at 10 µM; 350,000 tested, 0.37% active; in the data active = response mostly above about 7.3%, no sharp cut-off; inactive = mostly below about 5.4%; also: actives read high
CRFR2-BP ag: agonists of CRF-BP/CRF-R2 complex, primary screen, cell-based, HEK293, calcium dye fluorescence, uHTS. activation, % at 13.2 µM. 350,000 tested, 0.46% active. calcium dye fluorescence (FLIPR); percent of saturating CRF peptide response;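 active = activation of at least 50%, plus an integration ratio under a set limit after plate pattern correction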;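 also: plate controls were neutral control wells without compound for no effect and CRF at EC100 for full effect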
NTR1 ag: agonists of human NTR1, primary screen, imaging, U2OS cells, beta-arrestin-GFP, high content. Neurotensin receptor type 1 (Homo sapiens), P30989. NTR1-U2OS beta-arrestin-GFP spot imaging, agonist mode. activation, % at 20 µM. 330,000 tested, 0.17% active. AID 493036, 2011;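 active = activation at or above 40% of the spot to cytoplasm intensity ratio, with at least 20 cells analyzed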;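 also: 0% = DMSO without peptide and 100% = 100 nM NTR1 peptide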
Target sequence (P30989 whole entry, looked up): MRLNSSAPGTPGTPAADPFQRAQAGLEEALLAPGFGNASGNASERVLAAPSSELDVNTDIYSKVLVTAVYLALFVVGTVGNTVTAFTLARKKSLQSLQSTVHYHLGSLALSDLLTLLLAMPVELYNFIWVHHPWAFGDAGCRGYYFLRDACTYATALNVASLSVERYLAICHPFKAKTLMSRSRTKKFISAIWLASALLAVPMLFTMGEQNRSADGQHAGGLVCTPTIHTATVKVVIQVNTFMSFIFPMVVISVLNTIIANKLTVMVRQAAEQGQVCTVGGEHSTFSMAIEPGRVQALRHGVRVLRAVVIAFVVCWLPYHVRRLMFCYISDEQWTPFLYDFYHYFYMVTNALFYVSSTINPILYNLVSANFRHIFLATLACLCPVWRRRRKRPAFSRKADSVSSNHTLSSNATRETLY
* = called active by the depositor; · = no result shown; ! = not confirmed by another sample. A selection: hits, their analogues and other compounds. The true share with any hit is near 1.5%.

SMILES	CRFR2-BP antag	V-ATPase pHluor	CRFR2-BP ag	NTR1 ag
CN(CC(=O)Nc1ccc(F)c(F)c1F)C(=O)CCN1C(=O)C2CCCCC2C1=O (stereo unspecified)	17.3	-5.4	-0.3	-0.1
CCSc1nc2ccccc2n1CC(=O)N1CCCCC1	85.7*	2.1	1.7	-0.5
COc1ccccc1N1C(C)=CC(=C(C#N)c2nc3ccccc3s2)C=C1C	-90.2	-5.9	108.5*	1.9
Cc1ccc([N+](=O)[O-])cc1N=Nc1c(C)[nH]n(C(N)=S)c1=O	-3.5	-1.4	-1.2	-0.7
CN1C(=O)/C(=C/c2coc3ccc(O)cc3c2=O)SC1=S	-12.9	6.9	1.2	0.8
NS(=O)(=O)c1ccc(NC(=O)CSc2nnc(COc3ccccc3Cl)n2C2CC2)cc1	62.7*	-2.4	-2.2	2.7
O=C(COC(=O)[C@H](Cc1ccccc1)NC(=O)c1ccco1)NCc1ccccc1	-72.0	-3.4	78.8*	-0.2
CCOc1ccc(S(=O)(=O)Nc2nc3ccccc3nc2Nc2ccc(N3CCOCC3)cc2)cc1	-25.9	0.1	77.3*	0.7
Cc1ccc(NC(=O)CSCC(=O)N2CCN(Cc3ccc4c(c3)OCO4)CC2)cc1	-0.9	-0.3	-1.7	0.2
Cc1cccc2sc(NC(=O)Cn3c(C)csc3=O)nc12	3.7	-0.2	3.9	0.3
CS(=O)(=O)NCC(c1ccco1)N1CCN(c2ccc(F)cc2)CC1 (stereo unspecified)	1.3	-1.6	-2.7	0.5
COc1cc(/C=C2\SC(=S)N(NC(=O)c3cccc(O)c3)C2=O)ccc1O	-61.6	-1.8	64.4*	-0.3
CC(=O)Nc1ccc(S(=O)(=O)NNC(=O)COc2ccc(C)cc2)cc1	-5.7	1.2	0.5	-1.2
Cc1cccc(C(=O)NC(=S)NNC(=O)Cc2ccccc2)c1	17.2	-2.2	136.5*	0.1
O=C(NC1CCCCC1)C(c1cccnc1)N(C(=O)CCl)c1ccc(F)cc1 (stereo unspecified)	-7.5	0.6	1.6	·
CC1C2=C(CC(C)(C)CC2=O)NC2=C1C(=O)CC(C)(C)C2	-85.1	-0.7	67.5*	-0.7
COc1ccc(C(C(=O)NC2CCCC2)N(C(=O)c2snc(C(N)=O)c2N)c2cc(C)ccc2OC)cc1OC (stereo unspecified)	-8.2	-1.8	-0.1	1.2
COC(=O)C1CSc2[nH]c(=O)sc2C1c1ccc(O)c(OC)c1 (stereo unspecified)	77.3*	-0.2	-0.6	-1.3
CC(C)CSC1=NSC2=NC(=O)/C(=C\c3ccccc3)C(=N)N12	30.8	2.7	26.8	1.1
O=c1[nH][nH]cc1C=NCc1cccc(C(F)(F)F)c1	-2.1	0.8	0.4	-1.6
CCN1C(=O)C2(C(C#N)=C(N)Oc3n[nH]c(-c4ccccc4)c32)c2ccccc21 (stereo unspecified)	-10.2	-4.6	-0.2	2.3
C=CCn1c(-c2ccc(OC)cc2)nc2ccccc21	-180.0	0.9	154.4*	1.2
Cc1cc(O)c(C2(O)C(=O)Nc3cc(Br)ccc32)cc1C (stereo unspecified)	121.1*	2.4	4.1	-0.3
Cc1ccc(C)c(N2CCN(C(=O)c3cc4ccccn4n3)CC2)c1	-83.5	0.5	119.4*	2.6
COc1ccc([N+](=O)[O-])cc1N(CC(=O)NCCCOC(C)C)S(C)(=O)=O	59.5*	1.9	-1.9	0.1
SMILES	CRFR2-BP antag	V-ATPase pHluor	CRFR2-BP ag	NTR1 ag
O=C1ON=C(c2ccccc2)/C1=C/c1ccc(O)cc1	-15.5	-3.3	10.4	34.5
COc1ccc(-n2cccc2/C=C2\C(=N)N3N=C(c4ccco4)SC3=NC2=O)cc1	52.3*	-0.6	-1.2	2.5
CCN1CCN(Cc2ccc(NC(=O)c3ccc(C)c(NC(=O)C(=O)c4c[nH]c5ccccc45)c3)cc2C(F)(F)F)CC1	-24.9	4.4	0.4	40.8*!
O=S(=O)(Nc1nc(-c2sccc2Cl)cs1)c1cc(Cl)ccc1Cl	58.8*	-3.4	-0.7	3.5
Cn1ccsc1=NC(=O)c1ccc(S(C)(=O)=O)cc1	-0.9	3.1	-0.2	0.4
Cc1ccc(-n2c(O)c(C=Nc3ccccc3-c3n[nH]c(=S)[nH]c3=O)c3ccccc3c2=O)c(C)c1	53.0*	-0.7	-0.7	3.1
CC(=O)Oc1ccc2cc(-c3cccnc3)c(=O)oc2c1	79.3*	4.5	0.2	·
CC1CCC(C(C)C)C(OCC(O)CNC(C)(C)C)C1 (stereo unspecified)	1.4	1.2	-0.4	1.3
CCOC(=O)c1nc(NCc2cccc(OC)c2)c2ccccc2n1	-10.9	0.9	1.7	-0.4
CCOc1ccc(NC(=O)C(CC(=O)O)Cc2ccc(C)cc2)cc1 (stereo unspecified)	-2.6	-1.1	-2.7	0.6
O=C(/C=C/c1cccs1)NC(=S)NNC(=O)c1ccccc1O	-14.4	1.8	62.6*	3.9
CC(C)CN(CC(C)C)S(=O)(=O)N1CCC(C(=O)NCCc2ccc(Cl)cc2)CC1	6.1	0.5	1.0	1.3
O=C(NNC(=O)c1ccc(S(=O)(=O)N2CCCCC2)cc1)c1ccccc1	-21.1	-0.3	-0.6	-0.2
Cc1ccc(C(=O)NC(=S)NNC(=O)COc2ccccc2C)cc1	-50.4	-3.8	114.0*	9.3
C=CCN1C(=O)c2cccc3c(N4CCCCC4)ccc(c23)C1=O	-344.1	0.2	255.5*	-1.6
Cc1cc(NC(=O)CCSc2nc(-c3ccco3)cc(C(F)(F)F)n2)no1	91.0*	-3.0	2.1	0.1
CN(C)c1c([N+](=O)[O-])ncn1C	53.7*	-2.1	0.3	-1.4
c1ccc(C(c2ccccc2)N2CCN(Cc3nc(-c4cnccn4)no3)CC2)cc1	-2.1	-2.6	-1.0	1.2
Cc1cccc(NC(=O)COC(=O)Cc2cccs2)c1C	14.8	15.5	-1.0	0.6
O=C(O)C1C2C=CC(C2)C1C(=O)NCc1cccc(Cl)c1 (stereo unspecified)	-7.8	-1.9	0.4	-0.2
COc1c2ccccc2c(OC)c2ccccc12	-21.4	-3.2	-0.4	-1.5
Cc1cc(NS(=O)(=O)c2c(C(=O)N3CCOCC3)c(C)n(C)c2C)ccc1Br	92.0*	-2.2	-1.4	2.5
COc1ccc(C(=O)N2CCOC2CNC(=O)C(=O)NCc2ccc(F)cc2)cc1 (stereo unspecified)	3.5	-1.7	0.9	0.4
C=CCn1c(O)c(C(CC)=Nc2ccccc2NC(=O)CC)c(=O)[nH]c1=O	76.3*	-1.9	-0.7	0.2
COc1ccc(CN(C)C[C@@H]2OCc3cnnn3CCCC(=O)N([C@H](C)CO)C[C@H]2C)cc1	4.7	-1.6	-0.4	·
O=C(Nc1nnc(C(F)(F)F)s1)c1ccc(Br)s1	54.3*	1.2	97.9*	14.8
CC(C)N1CCc2c(sc(NC(=O)c3cc4cc([N+](=O)[O-])ccc4s3)c2C(N)=O)C1	-137.0	1.0	133.6*	4.4
COc1cccc(OC)c1OCCCN1CCC(Cc2ccccc2)CC1	-5.7	-2.5	-1.3	1.1
COC(=O)CCCC1=CC2=C(c3ccccc3)C(=O)C(C)(OC(=O)C3CCCC3)C(=O)C2=CN1CCc1ccccn1 (stereo unspecified)	56.8*	-0.6	1.6	0.5
CCCCc1nc2cc(C(=O)N(C)CCc3cn[nH]c3)ccc2o1	11.9	14.7*	0.4	0.8
